Drawing on PubChem BioAssay (NCI), this text covers growth for nine compounds.

Values joined by “and” are separate entries in the source; they are usually repeats but may differ in a detail not shown here. Equal entries are not always repeated. The panel holds about 83,000 compounds, 20% with a hit somewhere; the sample as a whole holds those more often.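 In brief: 96-well plates, 48 h treatment, single concentration, percent growth endpoint.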 Where a structure was tested more than once in an assay, its records may differ in their call. Active and inactive are the calls of the source. The calls were made as follows: active = growth percent below 10; inactive = the rest.

Some test systems named below: HOP-92 NSCLC; MALME-3M melanoma; RXF 393 renal; UACC-257 melanoma; SK-MEL-2 melanoma; TK-10 renal; CAKI-1 renal; A498 renal; RPMI-8226 leukemia; OVCAR-3 ovarian; BT-549 breast; MDA-MB-435 melanoma; K-562 leukemia; SK-MEL-28 melanoma; SN12C renal; HCC-2998 colon.
Common to all, as to experiment: NCI-60 one-dose screen, 48 h (100 = growth as untreated, 0 = no growth, -100 = all killed)
Holding throughout (details): 10 µM

For the compound `COc1cc2c(O[C@@H]3OC[C@H](OC(C)=O)[C@H](OC(C)=O)[C@H]3O)c3c(c(-c4ccc5c(c4)OCO5)c2cc1OC)C(=O)OC3`, the growth in the test with HOP-92 NSCLC was -13.3% (active); in the test on MALME-3M melanoma, 39.3% (inactive); in the test on RXF 393 renal, 54.4% (inactive); in the test on UACC-257 melanoma, -35.8% (active); with SK-MEL-2 melanoma it was -31.8% (active); in the test on TK-10 renal, 42.3% (inactive). Further, the growth was 13.8% (inactive) in the test with CAKI-1 renal; 70.6% (inactive) with A498 renal; -2.08% (active) with RPMI-8226 leukemia; 59.4% (inactive) in the test with OVCAR-3 ovarian; 23.4% (inactive) with BT-549 breast; 4.94% (active) with MDA-MB-435 melanoma.

`CC(C)=CCc1c2c(c(O)c3c1O[C@]14C(=C[C@@H]5C[C@H]1C(C)(C)O[C@@]4(C/C=C(/C)C(=O)O)C5=O)C3=O)C=CC(C)(C)O2`: the growth was -53.6% (active) with HOP-92 NSCLC; 2.2% (active) in the test on K-562 leukemia; -70.4% (active) in the test on MALME-3M melanoma; -85.5% (active) in the test with RXF 393 renal; -77.2% (active) in the test on UACC-257 melanoma; -88.2% (active) in the test on SK-MEL-28 melanoma. The growth was -75.2% (active) in the test on SK-MEL-2 melanoma; -26.9% (active) in the test on SN12C renal; -94.3% (active) with A498 renal; -8.35% (active) in the test with RPMI-8226 leukemia; -93.9% (active) in the test with OVCAR-3 ovarian; -11.2% (active) in the test with BT-549 breast. Also, the growth is -80.1% (active) in the test with MDA-MB-435 melanoma and -88.1% (active) with HCC-2998 colon.

As to `COc1cc2c(O[C@@H]3OC[C@H](O)[C@H](O)[C@H]3O)c3c(c(-c4ccc5c(c4)OCO5)c2cc1OC)C(=O)OC3`, the growth was 19.3% (inactive) in the test with K-562 leukemia; 54.4% (inactive) in the test on MALME-3M melanoma; 53.6% (inactive) in the test on RXF 393 renal; 23.6% (inactive) in the test on UACC-257 melanoma; 40.8% (inactive) with SK-MEL-28 melanoma; 49% (inactive) in the test on SK-MEL-2 melanoma. Besides, the growth was 56.2% (inactive) in the test on SN12C renal; 15% (inactive) in the test on A498 renal; 89.8% (inactive) with RPMI-8226 leukemia; 80.2% (inactive) with OVCAR-3 ovarian; 31% (inactive) in the test with BT-549 breast; 39.5% (inactive) in the test on MDA-MB-435 melanoma. Moreover, in the test with HCC-2998 colon, the growth was 73.4% (inactive).

For `C/C=C\C(=O)O[C@@H]1CC2O[C@@H]3C=C(C)C(=O)C[C@]3(C)[C@]1(C)[C@]21CO1`, the growth with HOP-92 NSCLC was -17.5% (active); in the test on K-562 leukemia, -6.67% (active); with MALME-3M melanoma it was -22.9% (active); in the test on RXF 393 renal it was -31.6% (active); with SK-MEL-28 melanoma it was -20.9% (active); in the test with SK-MEL-2 melanoma, -43.2% (active). Also, the growth in the test on SN12C renal was -6.14% (active); in the test on TK-10 renal it was -19.4% (active); in the test with A498 renal, -30.2% (active); in the test on RPMI-8226 leukemia it was -31.2% (active); in the test on OVCAR-3 ovarian, -3.17% (active); in the test on BT-549 breast, -22.8% (active). In addition, the growth was -34.3% (active) with MDA-MB-435 melanoma and -23.5% (active) with HCC-2998 colon.

As for `CC1=C2C(=C[C@@](C)(COS(C)(=O)=O)[C@@H]2O)C(=O)[C@](C)(O)C12CC2`, the growth in the test with HOP-92 NSCLC is -15.5% (active); in the test with K-562 leukemia, 3.56% (active); with MALME-3M melanoma it was -33% (active); in the test on RXF 393 renal, -78.1% (active); with UACC-257 melanoma, 0.386% (active); in the test on SK-MEL-28 melanoma it was -28.4% (active). In addition, the growth in the test with SK-MEL-2 melanoma was -39.5% (active); in the test on SN12C renal, 13.8% (inactive); in the test with TK-10 renal it was 5.33% (active); in the test on CAKI-1 renal, -31.5% (active); with A498 renal, -61% (active); in the test with OVCAR-3 ovarian, 7.64% (active). The growth in the test on BT-549 breast was -15.9% (active); in the test on HCC-2998 colon, -25.7% (active).

As for `CC1=C2C(=C[C@@](C)(C=O)[C@@H]2O)C(=O)[C@](C)(O)C12CC2`, the growth is -8.36% (active) in the test on HOP-92 NSCLC; 24.2% (inactive) in the test with K-562 leukemia; -32.6% (active) in the test on MALME-3M melanoma; -77% (active) in the test on RXF 393 renal; 6.75% (active) with UACC-257 melanoma; -8.99% (active) in the test on SK-MEL-28 melanoma. Besides, the growth with SK-MEL-2 melanoma is -37.8% (active); with SN12C renal, 26.1% (inactive); in the test on TK-10 renal, 2.16% (active); in the test with CAKI-1 renal, 12.6% (inactive); in the test on A498 renal, -57% (active); in the test with OVCAR-3 ovarian, -10.1% (active). The results for the growth with BT-549 breast and in the test with HCC-2998 colon were -6.13% (active) and -25.1% (active), respectively.

Regarding `COc1cc(C)c(-c2ccc(OC)c(=O)cc2C)c(OC)c1OC`, the growth in the test with HOP-92 NSCLC is 39.6% (inactive) and 85.5% (inactive); in the test with K-562 leukemia it was 6.36% (active) and 85.8% (inactive); in the test on MALME-3M melanoma, 46.7% (inactive) and 95.3% (inactive); in the test with RXF 393 renal it was -10.8% (active) and 115% (inactive); in the test with UACC-257 melanoma, 56.2% (inactive) and 97.6% (inactive); in the test with SK-MEL-28 melanoma, 47.9% (inactive) and 103% (inactive). For the same compound, the growth was 0.162% (active) and 113% (inactive) in the test on SK-MEL-2 melanoma; 37.1% (inactive) and 98.3% (inactive) with SN12C renal; 94.5% (inactive) and 94.2% (inactive) in the test with TK-10 renal; 39.6% (inactive) and 86.1% (inactive) with CAKI-1 renal; -18% (active) and 86.9% (inactive) in the test with A498 renal; 15% (inactive) and 94.4% (inactive) with RPMI-8226 leukemia. The growth with BT-549 breast was 15.7% (inactive) and 120% (inactive); with MDA-MB-435 melanoma, -4.07% (active) and 99.6% (inactive); with HCC-2998 colon it was 10.6% (inactive) and 114% (inactive).

Regarding `COc1cc2c(cc1OC)[C@@H]1N(CC2)C(=O)c2ccccc2[C@@]1(C)C(=O)O`, the growth with HOP-92 NSCLC is 123% (inactive); in the test with K-562 leukemia, 105% (inactive); in the test on MALME-3M melanoma, 64.6% (inactive); in the test with RXF 393 renal, 127% (inactive); in the test with UACC-257 melanoma it was 107% (inactive); in the test with SK-MEL-28 melanoma it was 113% (inactive). Besides, the growth with SK-MEL-2 melanoma is 109% (inactive); with SN12C renal it was 102% (inactive); with TK-10 renal, 107% (inactive); with CAKI-1 renal it was 101% (inactive); in the test with A498 renal, 89.4% (inactive); with RPMI-8226 leukemia, 110% (inactive). The growth with OVCAR-3 ovarian was 122% (inactive); in the test on BT-549 breast it was 108% (inactive); in the test with MDA-MB-435 melanoma it was 103% (inactive); with HCC-2998 colon, 110% (inactive).

As to `CC1=C(CN(O)C(N)=O)C2=C(C)C3(CC3)[C@](C)(O)C(=O)C2=C1`, the growth was -3.67% (active) in the test with HOP-92 NSCLC; 0.207% (active) with K-562 leukemia; 2.97% (active) in the test on MALME-3M melanoma; -85.3% (active) in the test with RXF 393 renal; 6.8% (active) with UACC-257 melanoma; -28.4% (active) in the test on SK-MEL-28 melanoma. Besides, the growth was -28.8% (active) in the test on SK-MEL-2 melanoma; 25.1% (inactive) with SN12C renal; -5.27% (active) with TK-10 renal; 4.61% (active) in the test on CAKI-1 renal; -76.5% (active) with A498 renal; -22.7% (active) in the test with RPMI-8226 leukemia. For the same compound, the growth in the test on OVCAR-3 ovarian was -3.14% (active); in the test on BT-549 breast, 12.9% (inactive); with MDA-MB-435 melanoma, -42.8% (active); in the test on HCC-2998 colon, -63.1% (active).
